High-throughput results from PubChem.
Rows were chosen to be rich in hits. Some 32% of all compounds tested hit in one or more screens of this group.
PostGolgi ctrl: growth inhibition of yeast control strain, primary screen, counter-screen for post-Golgi transport modulator project; hit rate 5% among 98,000; AID 738, 2007; inhibition, % at 10 µM; efflux-deficient yeast background strain, growth absorbance A615, 16 h
CYP2C19 inh: blockers of cytochrome P450 2C19 activity – biochemical, luminescence, ADME assay, primary screen. CYP2C19 Supersomes, luciferin-H EGE luminescence, 30 min. inhibition, % at 5 µM. hit rate 21% among 96,000. AID 778, 2007;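 active = CYP2C19 inhibition above a set limit at 5 µM in the primary screen, cut at about 50% in these data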;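 also: plate controls were negative control wells for no effect and 2.5 mM tranylcypromine positive control for full effect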
Target sequence (P33261 whole entry, looked up): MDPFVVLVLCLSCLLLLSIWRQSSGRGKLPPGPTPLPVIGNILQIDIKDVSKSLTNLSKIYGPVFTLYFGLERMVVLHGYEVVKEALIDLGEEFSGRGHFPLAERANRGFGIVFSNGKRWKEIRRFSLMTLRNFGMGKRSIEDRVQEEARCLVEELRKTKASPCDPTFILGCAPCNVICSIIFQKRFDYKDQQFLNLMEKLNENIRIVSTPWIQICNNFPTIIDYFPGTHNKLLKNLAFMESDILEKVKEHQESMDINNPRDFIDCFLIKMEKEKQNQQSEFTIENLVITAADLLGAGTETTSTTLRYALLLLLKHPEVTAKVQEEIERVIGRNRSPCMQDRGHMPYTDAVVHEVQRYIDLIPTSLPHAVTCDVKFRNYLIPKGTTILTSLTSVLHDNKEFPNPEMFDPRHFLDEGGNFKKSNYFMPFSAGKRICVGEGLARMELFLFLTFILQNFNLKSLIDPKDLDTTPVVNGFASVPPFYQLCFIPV
PostGolgi yeast: phenotypic screen on post-Golgi transport, primary screen. post-Golgi transport phenotypic cell assay. inhibition, % at 10 µM. AID 739, 2007. hit rate 0.9% among 98,000;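 also: yeast cells grown in 1536-well plates; yeast grown about 18 h at 30C before absorbance read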
CYP2C9 inh: blockers of cytochrome P450 2C9 activity – biochemical, luminescence, ADME assay, primary screen; CYP2C9 Supersomes, luciferin-H conversion; AID 777, 2007; inhibition, % at 5 µM; P11712; hit rate 20% among 96,000;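 active = blocking of liver enzyme CYP2C9 beyond about 50% at 5 µM, limit read from the data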
CYP2C9 activ: human CYP2C9 activators, primary screen, biochemical, luminescence. activation factor at 5 µM. recombinant CYP2C9, luciferin-H conversion; active compounds read high; factor 1 = untreated enzyme, 0 = blocked. hit rate 1.4% among 96,000;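 active = activation factor of 2 or more for CYP2C9 at a 5 µM dose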;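 also: 0 = sulfaphenazole-blocked wells and 1 = vehicle-only wells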
CYP2C19 activ: human CYP2C19 activators, primary screen, biochemical, luminescence. Cytochrome P450 2C19 (Homo sapiens), P33261. recombinant CYP2C19, luciferin-H EGE luminescence; active compounds read high; 0 = fully inhibited enzyme, 1 = untreated enzyme. activation factor at 5 µM. 96,000 tested, under 10 active. AID 1025, 2008;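 active = activation factor of at least 2 at 5 µM in the primary screen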;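 also: 0 = wells with 2.5 mM tranylcypromine and 1 = vehicle-only wells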
* hit, by the source's call. Rule as the data show it, unless noted: active = inhibition above about 30%; inactive = the rest.

Results for c1ccc2c(c1)sc1nnnn12 ?
PostGolgi ctrl: -2; CYP2C19 inh: 1; PostGolgi yeast: 14; CYP2C9 inh: 1; CYP2C9 activ: 1; CYP2C19 activ: 1

What do the screens show for `COc1ccc(C(CC(=O)NCCCN2CCOCC2)NS(=O)(=O)c2ccc(C)cc2)cc1` (centres undefined)?
PostGolgi ctrl: 2; CYP2C19 inh: -11; PostGolgi yeast: 5; CYP2C9 inh: -12; CYP2C9 activ: 1.1; CYP2C19 activ: 1.1

Results for CCN(CC)S(=O)(=O)c1cc(Br)ccc1OC ?
PostGolgi ctrl: 4; CYP2C19 inh: 98*; PostGolgi yeast: 0; CYP2C9 inh: -149; CYP2C9 activ: 2.5*; CYP2C19 activ: 0

What do the screens show for `Cc1[nH]nc2c1/C(=N\O)CC(C)(C)C2`?
PostGolgi ctrl: 39*; CYP2C19 inh: 51*; PostGolgi yeast: -2; CYP2C9 inh: 26; CYP2C9 activ: 0.7; CYP2C19 activ: 0.5

Results for O=C(Nc1nc(-c2cc(Cl)sc2Cl)cs1)c1ccccc1 ?
PostGolgi ctrl: 10; CYP2C19 inh: 26; PostGolgi yeast: 3; CYP2C9 inh: 32; CYP2C9 activ: 0.7; CYP2C19 activ: 0.7

What do the screens show for `O=C(CCSCCC(=O)NCc1ccco1)NCc1ccco1`?
PostGolgi ctrl: 1; CYP2C19 inh: 16; PostGolgi yeast: -9; CYP2C9 inh: 90*; CYP2C9 activ: 0.1; CYP2C19 activ: 0.8

How did Cc1nn(-c2nc3ccccc3n2Cc2ccccc2)c2c1C(=O)CC(C)(C)C2 do in these assays?
PostGolgi ctrl: 26; CYP2C19 inh: 53*; PostGolgi yeast: -11; CYP2C9 inh: 66*; CYP2C9 activ: 0.3; CYP2C19 activ: 0.5

What do the screens show for `CC(C)(C)c1ccccc1OCCCCCNCCO`?
PostGolgi ctrl: 3; CYP2C19 inh: 7; PostGolgi yeast: 7; CYP2C9 inh: -2; CYP2C9 activ: 1; CYP2C19 activ: 0.9

Results for O=C(N/N=C/c1ccc(Cl)cc1)c1cc2c(s1)-c1ccccc1CC2 ?
PostGolgi ctrl: -6; CYP2C19 inh: -1; PostGolgi yeast: -7; CYP2C9 inh: 17; CYP2C9 activ: 0.8; CYP2C19 activ: 1

Results for CN1CCN(S(=O)(=O)c2ccc(Br)c3nsnc23)CC1 ?
PostGolgi ctrl: -13; CYP2C19 inh: 24; PostGolgi yeast: 3; CYP2C9 inh: -17; CYP2C9 activ: 1.2; CYP2C19 activ: 0.8

Results for Cc1ccc(SCC(=O)Nc2ccccc2C(=O)O)cc1 ?
PostGolgi ctrl: 5; CYP2C19 inh: 34; PostGolgi yeast: 3; CYP2C9 inh: 85*; CYP2C9 activ: 0.2; CYP2C19 activ: 0.7

How did COCCCNC(=O)c1c(N)n(/N=C/c2cccs2)c2nc3ccccc3nc12 do in these assays?
PostGolgi ctrl: 16; CYP2C19 inh: 48; PostGolgi yeast: -5; CYP2C9 inh: 67*; CYP2C9 activ: 0.3; CYP2C19 activ: 0.5

How did C/C(=C\c1ccco1)C1C(C#N)=C(N)OC2=C1C(=O)CC(C)(C)C2 (centres undefined) do in these assays?
PostGolgi ctrl: 27; CYP2C19 inh: 93*; PostGolgi yeast: 23; CYP2C9 inh: 91*; CYP2C9 activ: 0.1; CYP2C19 activ: 0.1

How did COc1ccc(C(=O)NC(=S)NCCO)cc1Br do in these assays?
PostGolgi ctrl: -3; CYP2C19 inh: -7; PostGolgi yeast: 0; CYP2C9 inh: -3; CYP2C9 activ: 1; CYP2C19 activ: 1.1

Results for O=C(CCn1c(=O)[nH]c2ccsc2c1=O)N1CCN(c2cccc(Cl)c2)CC1 ?
PostGolgi ctrl: 26; CYP2C19 inh: 38; PostGolgi yeast: -1; CYP2C9 inh: 71*; CYP2C9 activ: 0.3; CYP2C19 activ: 0.6
